# According to PubChem BioAssay (NCI):
# Compounds without any hit were thinned out: in the full panel of roughly 83,000, 20% have a hit.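 The test compound was applied at a single concentration to cells in 96-well plates for 48 hours, and percent growth was recorded.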 Activity calls are given as the source filed them. The calls were made as follows: active = growth percent below 10; inactive = the rest.
# Test system: HCT-15 colon
# Test: NCI-60 one-dose screen, 48 h (100 = growth as untreated, 0 = no growth, -100 = all killed)
# Conditions: 10 µM unless noted
row,SMILES,growth
1,CN1CC=C(c2cc(NC(=O)Nc3ccc(Oc4ccnc(NC(=O)C5CC5)c4)c(F)c3)cc(C(F)(F)F)c2)CC1,5.35% (active)
2,COc1ccc(C(=O)c2cc(OC)c(C)c(OC)c2)cc1OC(=O)CCl,12.4% (inactive)
3,NC(=O)C(O)(c1ccccc1)c1ccccc1,101% (inactive)
4,CCOC(=O)C(=Cc1c(-c2ccccc2)[nH]c2ccccc12)C(=O)OCC,36.5% (inactive)
5,C=C(C)[C@@H]1CC[C@]2(C(=O)OCCCC[P+](c3ccccc3)(c3ccccc3)c3ccccc3)CC[C@]3(C)[C@H](CC[C@@H]4[C@@]5(C)CC[C@H](OC(=O)C(Cl)Cl)C(C)(C)[C@@H]5CC[C@]43C)[C@@H]12,-8.59% (active)
6,CC(=O)Nc1ccc2c(c1)Cc1cc(F)ccc1-2,105% (inactive)
7,Cc1nccc2c3ccc(OCc4cn(-c5ccccc5)nn4)cc3n(CCCc3ccccc3)c12,56.9% (inactive)
8,N#Cc1c(NC(=O)c2cccs2)[n+]([O-])c2cc(C(F)(F)F)ccc2[n+]1[O-],117% (inactive)
9,O=C(Nc1ccccc1)NS(=O)(=O)c1c[nH]c(=S)[nH]c1=O,109% (inactive)
10,O=C(CSC(=S)N1CCCCC1)Nc1ccccc1,99.1% (inactive)
11,COc1ccccc1-c1ccc2nc(NC(=O)Nc3cc(C(F)(F)F)cc(C(F)(F)F)c3)sc2c1,9.74% (active)
12,Cc1cc(Cl)cc(CN(Cc2ccccc2)Cc2c(O)ccc3ccccc23)c1O,108% (inactive)
13,Cn1cc(-c2ccc3c(c2)ncn3-c2ccc(CC(=O)Nc3cc(C(C)(C)C)on3)cc2)cn1,16.1% (inactive)
14,COc1ccc2nc(-c3ccc(Cl)cc3)cc(C(=O)N3N=C(c4ccc(N)cc4)CC3c3ccccc3)c2c1 (configuration not stated),26.7% (inactive)
15,COc1cc(C(=O)Nc2cc(O)c(C/C=C(\C)CCC=C(C)C)c(O)c2)cc2c1O[C@]1(C)CC[C@@H](O)C(C)(C)[C@H]1C2,1.55% (active)
16,C=C(C)[C@@H]1CC[C@]2(C(=O)NCCCO)CC[C@]3(C)[C@H](CC[C@@H]4[C@@]5(C)CCCNC(C)(C)[C@@H]5CC[C@]43C)[C@@H]12,68.6% (inactive)
17,Nc1ccc2c(c1)C(=O)C(=O)c1c-2nc2ccccn12,-29.8% (active)
18,CC(C)NS(=O)(=O)c1cccc(-c2ccc3c(=O)n(CCCN)c4c(c3c2)C(=O)c2ccccc2-4)c1,102% (inactive)
19,CCSc1nc(Cl)c(C#N)c(-c2ccc(F)cc2)n1,88.1% (inactive)

row,SMILES,growth
1,COc1ccc(-c2[nH]c3ccc(OC)cc3c2C=C(C#N)C#N)cc1,38.6% (inactive)
2,OCCNc1nc(NCCO)nc(Nc2ccc(C3=NN(c4cc(Cl)cc(Cl)c4)C(c4ccccc4)C3)cc2)n1 (configuration not stated),27.5% (inactive)
3,COc1ccc2[nH]c(=O)c(/C=C/C(=O)c3ccccc3OC)cc2c1,11.3% (inactive)
4,CC(=O)Nc1nc2c(c(N)c1C#N)C(c1cccc(Cl)c1)C1=C(CCCC1=O)N2c1sc2c(c1C#N)CCCC2 (configuration not stated),30.1% (inactive)
5,C#C[C@@]1(O)[C@@H](CO)O[C@@H](n2cnc3c(-c4ccccc4)ncnc32)[C@@H]1O,98% (inactive)
6,COc1cc(-c2cn(-c3ccc(Cl)c(Cl)c3)c(=O)[nH]2)cc(OC)c1OC,103% (inactive)
7,Nc1ccc(C2=NN(C(=O)c3cc(-c4ccc(Cl)cc4)nc4ccccc34)C(c3ccccc3)C2)cc1 (configuration not stated),25.5% (inactive)
8,Cc1c(Cl)cccc1NC(=O)c1sc2nc3c(cc2c1N)COCC3,19.6% (inactive)
9,CC1CCN(CCCCCOc2ccc3oc4ccccc4c(=O)c3c2)CC1,35.7% (inactive)
10,O=S(=O)(Nc1nccs1)c1ccc(Nc2nc(-c3ccncc3)cs2)cc1,103% (inactive)
11,N#Cc1c(-c2ccc(F)cc2)nc(N/N=C/c2cccc(O)c2)nc1N1CCOCC1,69.5% (inactive)
12,COc1cc(-c2csc(NC(=O)Nc3cc(Cl)cc(Cl)c3)n2)cc(OC)c1OC,14.5% (inactive)
13,COc1ccc(C(=O)c2cc(F)c(F)c(OC)c2F)cc1OC(=O)CCl,26.4% (inactive)
14,Cc1c(Cl)cccc1NC(=O)c1sc2nc3c(cc2c1N)CCCCCC3,24.1% (inactive)
15,C#C[C@@]1(O)[C@@H](CO)O[C@@H](n2cc(-c3ccco3)c3c(N)ncnc32)[C@@H]1O,59.3% (inactive)
16,COc1cc(/C=C/C(=O)c2ccc(NC(=O)CSc3nnc(-c4cc(OC)c(OC)c(OC)c4)n3-c3ccccc3)cc2)cc(OC)c1OC,-37.6% (active)
17,COc1ccccc1C(=O)/C=C/c1cc2cccc(OC)c2[nH]c1=O,-12.5% (active)
18,CN1C(=O)c2cc(Cl)nc3c(NC(=O)c4cccc(Cl)c4)c(Cl)c(NC(=O)c4cccc(Cl)c4)c1c23,-83.9% (active)
